Drawing on PubChem BioAssay (NCI), this text covers growth for nine molecules.

Common to all, as to assay: NCI-60 one-dose screen, 48 h (100 = growth as untreated, 0 = no growth, -100 = all killed)
For experiment [1], the system named is SK-MEL-2 melanoma. The conditions noted are these: 10 µM unless noted.
Experiment [2] deals with EKVX NSCLC. The following applies: 10 µM unless noted.
Experiment [3] has as its system SN12C renal. The following applies: 10 µM unless noted.
Experiment [4] concerns UO-31 renal. The conditions noted are these: 10 µM unless noted.
Experiment [5] relates to TK-10 renal. The following applies: 10 µM unless noted.
The subject of experiment [6] is ACHN renal. The following applies: 10 µM unless noted.
Experiment [7] relates to CAKI-1 renal. The conditions noted are these: 10 µM unless noted.
In experiment [8] the test system is A498 renal. The conditions noted are these: 10 µM unless noted.
Experiment [9] relates to MOLT-4 leukemia. The conditions noted are these: 10 µM unless noted.
Experiment [10] concerns RPMI-8226 leukemia. The conditions noted are these: 10 µM.
The test system of experiment [11] is OVCAR-8 ovarian. The conditions noted are these: 10 µM unless noted.
Experiment [12] has as its system OVCAR-5 ovarian. The conditions noted are these: 10 µM unless noted.
Experiment [13] concerns OVCAR-4 ovarian. The following applies: 10 µM unless noted.
In experiment [14] the test system is SK-OV-3 ovarian. The conditions noted are these: 10 µM.
For experiment [15], the system named is IGROV1 ovarian. The following applies: 10 µM unless noted.
Experiment [16] deals with OVCAR-3 ovarian. The conditions noted are these: 10 µM unless noted.
Experiment [17] deals with HS 578T breast. The following applies: 10 µM unless noted.
Experiment [18] relates to NCI/ADR-RES ovarian. The following applies: 10 µM unless noted.
For experiment [19], the system named is SR leukemia. The conditions noted are these: 10 µM unless noted.
In experiment [20] the test system is CCRF-CEM leukemia. The following applies: 10 µM unless noted.

The panel holds about 83,000 compounds, 20% with a hit somewhere; the sample as a whole holds those more often.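 Plates (96-well) were seeded with cells, treated with compound at one concentration, and incubated for 48 hours before percent growth was determined.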 A number with no mark means an inactive call. Active and inactive are the calls of the source. Rule for the calls: active = growth percent below 10; inactive = the rest.

On to `O=[N+]([O-])c1ccc2nc(N/N=C/c3ccc(O)cc3)sc2c1`, for which the growth was -0.896% (active) in [1]; 85.5% in experiment [2]; 54.7% in [3]; 27.5% in [4]; 54% in experiment [5]; 47% in [6]. For the same molecule, the growth was 23.2% in [7]; 91.5% in [8]; 24% in [9]; 28.3% in experiment [10]; 59.9% in [11]; 113% in experiment [12]. Besides, the growth in [13] is 56%; in [14], 82.4%; in experiment [15] it was 46.6%; in experiment [16] it was 51.3%; in experiment [17] it was 83.5%; in [18], 81.7%.

For `COc1ccc(C2SC(C)C(=O)N2CCc2cccs2)cc1OC` (configuration not stated), the growth in experiment [1] is 93%; in experiment [2] it was 66.4%; in [3], 90.1%; in experiment [4], 79.2%; in experiment [5], 113%; in experiment [6], 80.1%. The growth in experiment [7] was 73.2%; in [8], 81.9%; in experiment [9], 64.7%; in experiment [19], 63.8%; in [10], 68.8%; in experiment [11], 85.1%. Besides, the growth in [13] was 62.8%; in [14], 102%; in [15] it was 79.6%; in experiment [16], 95.3%; in [17] it was 95.4%; in experiment [18] it was 86.1%.

Regarding `CC1CCCCN1S(=O)(=O)c1ccc(CN=C=S)cc1` (configuration not stated), the growth in experiment [1] is 94.5%; in experiment [2], 99.2%; in experiment [3] it was 66.1%; in [4], 54%; in experiment [5], 64.4%; in experiment [6], 4.78% (active). Moreover, the growth was 51.2% in experiment [7]; 79% in [8]; 39.2% in experiment [20]; 31.1% in [9]; 5.92% (active) in [19]; 78.7% in experiment [11]. The growth in experiment [12] is 93%; in experiment [13] it was 100%; in experiment [15] it was 60.9%; in [16], -55.6% (active); in experiment [17], 59.4%; in [18] it was 102%.

Take `CCCCc1ccc(NC(=O)C(F)(F)F)cc1`: the growth in [1] was 99%; in experiment [2], 120%; in [3] it was 98.3%; in experiment [4] it was 83.8%; in experiment [5] it was 95.4%; in experiment [6], 102%. For the same molecule, the growth in [7] was 105%; in experiment [8], 84.1%; in [9], 74.9%; in experiment [19] it was 86.4%; in experiment [10] it was 91.4%; in [11] it was 95.1%. Besides, the growth in [12] is 99.6%; in experiment [13], 114%; in experiment [14], 109%; in experiment [15], 113%; in [16], 106%; in experiment [18] it was 103%.

Consider `CCOC(=O)c1cn2c3c(cc(F)cc3c1=O)C(CC)c1ccccc1C2` (configuration not stated), for which the growth in [1] is 96.8%; in [2], 99.7%; in experiment [3], 96.3%; in experiment [4], -57.3% (active); in experiment [5], 111%; in experiment [6], 105%. The growth in experiment [7] is 102%; in experiment [8] it was 89.5%; in [20] it was 74.9%; in experiment [9], 65.6%; in experiment [10] it was 64.2%; in experiment [11], 95.9%. Also, the growth in experiment [14] was 104%; in experiment [15], 93.1%; in experiment [16], 92.9%; in experiment [18] it was 91.2%.

With `O=C1/C(=C/c2ccc(Oc3ccccc3)cc2)N=C(c2ccccc2)N1CCc1cccs1`, the growth in experiment [1] was 75.5%; in experiment [2], 95.7%; in [3], 91.3%; in experiment [4], 67.6%; in experiment [5], 80.6%; in [6] it was 96.1%. Besides, the growth in [7] was 67.9%; in experiment [20], 79.1%; in [9], 62.8%; in experiment [19] it was 81%; in [10] it was 69.7%; in [11], 88.6%. In addition, the growth was 109% in experiment [12]; 78% in experiment [13]; 106% in experiment [14]; 71.5% in experiment [15]; 106% in experiment [16]; 58.7% in experiment [17].

In the case of `COc1ccccc1CNCCCCCCCCCCCCN1C(=O)c2ccc3c4c(ccc(c24)C1=O)C(=O)N(CCCCCCCCCCCCNCc1ccccc1OC)C3=O`, the growth in experiment [1] was 107%; in experiment [2], 109%; in [3], 74.1%; in [4], 109%; in experiment [5], -46.7% (active); in experiment [6], 78.4%. For the same molecule, the growth in [7] was 102%; in experiment [8] it was -60.4% (active); in experiment [20], 50.4%; in [19] it was 7.77% (active); in experiment [10] it was 2.41% (active); in experiment [11], -60.9% (active). The growth is 100% in experiment [12]; 92.3% in experiment [13]; 117% in experiment [14]; 83% in experiment [15]; 44.5% in experiment [16]; -9.15% (active) in experiment [17]. The growth in experiment [18] is 85%.

`CC(C)NCC(O)COc1ccc(CCOCC2CC2)cc1` (configuration not stated): the growth is 109% in experiment [1]; 98.4% in experiment [2]; 96.9% in [3]; 76.9% in experiment [4]; 111% in experiment [5]; 109% in [6]. Besides, the growth in experiment [7] is 99.3%; in experiment [8], 90.7%; in experiment [20], 93.8%; in [9], 88.3%; in experiment [10], 99.1%; in experiment [11] it was 93%. Besides, the growth in experiment [12] was 107%; in experiment [13], 82.5%; in experiment [14], 113%; in experiment [15] it was 113%; in [16] it was 112%; in experiment [17], 109%.

With `COc1cccc(C2C3=C(COC3=O)N(CCO)c3cc4c(cc32)CCC4)c1` (configuration not stated), the growth was 36.8% in experiment [1]; 27.9% in experiment [2]; 19.5% in experiment [3]; 42.3% in [4]; 53.8% in experiment [5]; 35.5% in experiment [6]. Besides, the growth is 4.92% (active) in experiment [7]; -19.8% (active) in experiment [8]; 20.9% in experiment [20]; 29.4% in experiment [19]; 28.1% in experiment [10]; 20.9% in experiment [11]. Moreover, the growth in experiment [12] is 32.9%; in experiment [13], 10.3%; in experiment [14] it was 20.9%; in experiment [15], 8.37% (active); in experiment [16] it was -46% (active); in experiment [17] it was 2.16% (active). For the same molecule, the growth in [18] is -43.2% (active).
